# Values joined by “and” are separate entries in the source; they are usually repeats but may differ in a detail not shown here. Equal entries are not always repeated. Inconclusive results are not listed. Active and inactive are the calls of the source.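 The calls were made as follows, unless noted: active = compounds whose cell count with miR-34 switched on is under 0.7 times the count with it off; inactive = the rest.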
# Tests used:
# [1] = EMT-state selective cytotoxicity in co-culture – imaging, PC-3E GFP, TEM4-18 mCherry, primary screen (AID 1345086;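 active = compounds killing one labelled cell type while sparing the other, by normalised counts and ratio limits, not self-fluorescent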;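 as to all read-outs here: cells exposed to compound for 72 h before imaging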;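 as to red/green cell ratio (normalised): normalised mesenchymal count divided by normalised epithelial count so high means epithelial killing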); details: PC-3E GFP / TEM4-18 mCherry co-culture, imaging cell counts, at 1 µM; for red/green cell ratio (normalised): actives lie on both sides, counts scaled to control wells, 1 = unselective
# [2] = viability loss in pontine glioma line – cell-based, SU-DIPG-XIII, MIPE4.0, CellTiter-Glo, qHTS, dose response (AID 1347061; cut-off not given, nearly all actives have AC50 up to about 37 µM;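 also: cells exposed to compound for 48 hours before readout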); details: CellTiter-Glo ATP luminescence
# [3] = viability loss in pontine glioma line – cell-based, JHH-DIPG-1, MIPE4.0, CellTiter-Glo, qHTS, dose response (AID 1347062; cut-off not given, nearly all actives have AC50 up to about 27 µM;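 as to AC50: cells exposed to compound for two days before readout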); details: JHH-DIPG-1 viability, CellTiter-Glo ATP luminescence
# [4] = viability loss in pontine glioma line – cell-based, SU-DIPG-IV, MIPE4.0, CellTiter-Glo, qHTS, dose response (AID 1347063; cut-off not given, nearly all actives have AC50 up to about 30 µM;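 also: compound exposure lasted 48 hours before the viability readout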); details: CellTiter-Glo ATP luminescence
# [5] = viability loss in pontine glioma line – cell-based, SU-DIPG-XXV, MIPE5.0, CellTiter-Glo, qHTS, dose response (AID 1347065; cut-off not given, nearly all actives have AC50 up to about 26 µM;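 also: cells exposed to compound for 48 hours before ATP readout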); details: CellTiter-Glo ATP luminescence
# [6] = growth inhibition of DIPG cells – cell-based, MIPE4.0 library, CellTiter-Glo luminescence, qHTS (AID 1347066; cut-off not given, nearly all actives have AC50 up to about 30 µM;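 also: cells exposed to compound for 48 hours before readout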); details: SU-DIPG-VI viability, CellTiter-Glo ATP luminescence
# [7] = JHH-DIPG-1 glioma cell viability, MIPE5.0 library, CellTiter-Glo luminescence, qHTS (AID 1347067; cut-off not given, nearly all actives have AC50 up to about 26 µM;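 also: cells exposed to compound for 48 hours before readout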); details: JHH-DIPG-1 glioma viability, CellTiter-Glo ATP luminescence
# [8] = growth inhibition of DIPG cells – cell-based, MIPE5.0 library, qHTS (AID 1347068; cut-off not given, nearly all actives have IC50 up to about 30 µM); details: SU-DIPG-XXV viability
# [9] = blockers of cellular phospholipid synthesis – cell-based, LOPAC library, screen 4, primary screen (AID 1347384; call rule not given here); details: animal cells, phospholipid biosynthesis inhibition screen; at 10 µM
# [10] = MELAS cybrid and Rieske KO viability enhancers – cell-based, MELAS cybrids, Rieske KO mouse fibroblasts, CellTiter-Glo, primary screen (AID 1508586;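 active = mean z-score across replicates of 1.96 or higher in either the MELAS or the Rieske mutant cell line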;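 also: z relative to plate mean and SD of compound and empty wells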); details: low glucose
# [11] = viability loss in pontine glioma line – cell-based, SU-DIPG-XIII, MIPE5.0, CellTiter-Glo, qHTS, dose response (AID 1347064; cut-off not given, nearly all actives have AC50 up to about 23 µM;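 as to AC50: cells exposed to compound for 48 hours before the viability read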); details: CellTiter-Glo ATP luminescence
# [12] = viability loss with induced miR-34 in A549 – imaging, A549 dox-inducible miR-34, nuclei and caspase counts, primary screen (AID 1347080); details: A549 miR-34 inducible, Hoechst nuclei count, 48 h
# [13] = chitosan synthesis blockers in C. neoformans – flow cytometry, Cibacron Brilliant Red staining (AID 1347148; call rule not given here;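 also: compound exposure lasted three days at 37 degrees C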); details: Cryptococcus neoformans chitosan, stronger effect = lower value; at 10 µM unless noted
# [14] = viability loss in pontine glioma line – cell-based, SU-DIPG-XVII, MIPE5.0, CellTiter-Glo, qHTS, dose response (AID 1347060; cut-off not given, nearly all actives have AC50 up to about 26 µM;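 as to AC50: cells exposed to compound for 48 hours before viability readout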); details: CellTiter-Glo ATP luminescence
# [15] = measured here: epithelial PC-3E GFP cell survival
# [16] = measured here: mesenchymal TEM4-18 mCherry cell survival
# [17] = MELAS cybrid survival, CellTiter-Glo 48 h, stronger effect = higher value
# [18] = Rieske KO mouse fibroblast survival, CellTiter-Glo 72 h
# [19] = stronger effect = lower value, cell number ratio, induced over uninduced
# [20] = measured here: relative caspase fold change +Dox/-Dox
# [21] = measured here: total cells with miR-34 induction, stronger effect = lower value
# [22] = measured here: total cells without miR-34 induction
smiles,measurement,setting,value
CC[N+](CC)(CC)CCOc1cccc(OCC[N+](CC)(CC)CC)c1OCC[N+](CC)(CC)CC,red/green cell ratio (normalised),[1],1.1 (inactive)
same,normalised cell number,[1]; [15],0.87
same,normalised cell number,[1]; [16],0.96
same,outcome,[2],inactive
same,outcome,[3],inactive
same,outcome,[4],inactive
same,outcome,[5],inactive
same,outcome,[6],inactive
same,outcome,[7],inactive
same,outcome,[8],inactive
same,outcome,[9],inactive
same,z-score,[10]; [17],-0.318 (inactive) and -0.405 (inactive) and -0.918 (inactive)
same,z-score,[10]; [18],0.619 and -0.334 and -0.59
CCC1(C)CC(=O)NC1=O (centres undefined),red/green cell ratio (normalised),[1],1.22 (inactive)
same,normalised cell number,[1]; [15],1.07
same,normalised cell number,[1]; [16],1.31
same,outcome,[2],inactive
same,outcome,[3],inactive
same,outcome,[4],inactive
same,outcome,[11],inactive
same,outcome,[5],inactive
same,outcome,[6],inactive
same,outcome,[7],inactive
same,outcome,[8],inactive
same,fold change,[12]; [19],0.975 (inactive) and 0.962 (inactive) and 0.96 (inactive)
same,fold change,[12]; [20],1.24 and 1.03 and 2.35
same,cell count,[12]; [21],10300 and 8160 and 12600
same,cell count,[12]; [22],10600 and 8470 and 13100
same,outcome,[9],inactive
same,z-score,[10]; [17],-0.00472 (inactive)
same,z-score,[10]; [18],-0.121
O=C(O)c1cccnc1Nc1cccc(C(F)(F)F)c1,red/green cell ratio (normalised),[1],0.93 (inactive)
same,normalised cell number,[1]; [15],1.08
same,normalised cell number,[1]; [16],1
same,outcome,[2],inactive
same,outcome,[3],inactive
same,outcome,[4],inactive
same,outcome,[6],inactive
same,fold fluorescence,[13],3.63 [at 177.2 µM] (inactive)
same,outcome,[9],inactive
same,z-score,[10]; [17],-0.334 (inactive) and -0.267 (inactive) and 0.0798 (inactive)
same,z-score,[10]; [18],-0.307 and -0.187 and -0.378
Nc1ncnc2c1ncn2[C@@H]1O[C@H](CO)[C@@H](O)[C@H]1O,red/green cell ratio (normalised),[1],1.15 (inactive)
same,normalised cell number,[1]; [15],0.81
same,normalised cell number,[1]; [16],0.94
same,AC50,[2],18.7 µM (active)
same,AC50,[3],0.935 µM (active)
same,outcome,[5],inactive
same,outcome,[6],inactive
same,outcome,[8],inactive
same,fold change,[12]; [19],0.803 (inactive)
same,fold change,[12]; [20],0.527
same,cell count,[12]; [21],10400
same,cell count,[12]; [22],12900
NCCCCCC(=O)O,red/green cell ratio (normalised),[1],0.92 (inactive)
same,normalised cell number,[1]; [15],1.31
same,normalised cell number,[1]; [16],1.21
same,outcome,[2],inactive
same,outcome,[3],inactive
same,outcome,[4],inactive
same,outcome,[11],inactive
same,outcome,[5],inactive
same,outcome,[7],inactive
same,outcome,[8],inactive
same,outcome,[9],inactive
same,z-score,[10]; [17],-0.274 (inactive) and -0.333 (inactive)
same,z-score,[10]; [18],-0.165 and -1.21
COc1ccc2c(c1)c(CC(=O)OCC(=O)O)c(C)n2C(=O)c1ccc(Cl)cc1,red/green cell ratio (normalised),[1],0.77 (inactive)
same,normalised cell number,[1]; [15],1.18
same,normalised cell number,[1]; [16],0.91
same,outcome,[2],inactive
same,outcome,[3],inactive
same,outcome,[4],inactive
same,outcome,[6],inactive
same,fold change,[12]; [19],0.914 (inactive) and 0.85 (inactive) and 0.854 (inactive)
same,fold change,[12]; [20],1.04 and 0.882 and 1.4
same,cell count,[12]; [21],8990 and 8100 and 8980
same,cell count,[12]; [22],9840 and 9530 and 10500
same,z-score,[10]; [17],-0.366 (inactive) and 0.477 (inactive) and -0.419 (inactive)
same,z-score,[10]; [18],0.51 and 0.248 and -0.275
C[C@H]1c2cccc(O)c2C(O)=C2C(=O)[C@]3(O)C(O)=C(C(N)=O)C(=O)[C@@H](N(C)C)[C@@H]3[C@@H](O)[C@@H]21,red/green cell ratio (normalised),[1],1.48 (inactive)
same,normalised cell number,[1]; [15],1.06
same,normalised cell number,[1]; [16],1.57
same,outcome,[2],inactive
same,outcome,[3],inactive
same,fold change,[12]; [19],0.948 (inactive) and 0.723 (inactive) and 0.815 (inactive)
same,fold change,[12]; [20],0.896 and 4.48 and 1.65
same,cell count,[12]; [21],1440 and 3910 and 7870
same,cell count,[12]; [22],1520 and 5410 and 9650
same,outcome,[9],inactive
same,z-score,[10]; [17],0.0416 (inactive) and -0.292 (inactive)
same,z-score,[10]; [18],-2.32 and -1.86
CCC[C@H](N[C@@H](C)C(=O)N1[C@H](C(=O)O)C[C@@H]2CCCC[C@@H]21)C(=O)OCC,red/green cell ratio (normalised),[1],1.01 (inactive)
same,normalised cell number,[1]; [15],0.96
same,normalised cell number,[1]; [16],0.96
same,outcome,[14],inactive
same,outcome,[11],inactive
same,outcome,[5],inactive
same,outcome,[6],inactive
same,outcome,[7],inactive
same,outcome,[8],inactive
same,fold change,[12]; [19],0.917 (inactive) and 0.847 (inactive)
same,fold change,[12]; [20],0.846 and 3.59
same,cell count,[12]; [21],9000 and 11500
same,cell count,[12]; [22],9820 and 13600
same,z-score,[10]; [17],0.628 (inactive)
same,z-score,[10]; [18],-0.272
CCCN(CCC)C(=O)C(CCC(=O)O)NC(=O)c1ccccc1 (centres undefined),red/green cell ratio (normalised),[1],1.08 (inactive)
same,normalised cell number,[1]; [15],0.92
same,normalised cell number,[1]; [16],1
same,AC50,[14],26.3 µM (active)
same,outcome,[11],inactive
same,outcome,[5],inactive
same,outcome,[7],inactive
same,outcome,[8],inactive
same,fold change,[12]; [19],1.06 (inactive) and 0.936 (inactive) and 0.845 (inactive)
same,fold change,[12]; [20],0.941 and 0.892 and 4.08
same,cell count,[12]; [21],10500 and 8340 and 11300
same,cell count,[12]; [22],9940 and 8900 and 13400
same,outcome,[9],inactive
same,z-score,[10]; [17],-1.04 (inactive)
same,z-score,[10]; [18],-0.386
CCOC(=O)[C@H](CCc1ccccc1)N[C@@H](C)C(=O)N1CCC[C@H]1C(=O)O,red/green cell ratio (normalised),[1],0.88 (inactive)
same,normalised cell number,[1]; [15],1.12
same,normalised cell number,[1]; [16],0.99
same,outcome,[2],inactive
same,outcome,[3],inactive
same,outcome,[4],inactive
same,outcome,[11],inactive
same,outcome,[5],inactive
same,outcome,[6],inactive
same,outcome,[7],inactive
same,fold change,[12]; [19],0.896 (inactive) and 0.877 (inactive) and 0.886 (inactive)
same,fold change,[12]; [20],0.827 and 3.26 and 1.44
same,cell count,[12]; [21],8260 and 11300 and 10300
same,cell count,[12]; [22],9220 and 12900 and 11600
same,z-score,[10]; [17],-1.03 (inactive) and -0.334 (inactive)
same,z-score,[10]; [18],-0.133 and -0.361
Nc1ccc(S(=O)(=O)Nc2ccccn2)cc1,red/green cell ratio (normalised),[1],1.49 (inactive)
same,normalised cell number,[1]; [15],0.99
same,normalised cell number,[1]; [16],1.47
same,outcome,[2],inactive
same,outcome,[3],inactive
same,outcome,[6],inactive
same,fold change,[12]; [19],0.875 (inactive) and 0.859 (inactive)
same,fold change,[12]; [20],1.07 and 2.95
same,cell count,[12]; [21],9140 and 10900
same,cell count,[12]; [22],10400 and 12600
same,z-score,[10]; [17],-0.349 (inactive)
same,z-score,[10]; [18],0.469
Clc1ccc(C(c2ccccc2Cl)C(Cl)Cl)cc1 (centres undefined),red/green cell ratio (normalised),[1],0.98 (inactive)
same,normalised cell number,[1]; [15],1.11
same,normalised cell number,[1]; [16],1.08
same,AC50,[4],16.6 µM (active)
same,AC50,[11],18.6 µM (active)
same,AC50,[6],23.5 µM (active)
same,AC50,[7],20.9 µM (active)
same,fold change,[12]; [19],1.02 (inactive) and 0.901 (inactive) and 0.92 (inactive)
same,fold change,[12]; [20],1.69 and 0.413 and 1.68
same,cell count,[12]; [21],9100 and 8310 and 10700
same,cell count,[12]; [22],8890 and 9220 and 11600
same,outcome,[9],inactive
same,z-score,[10]; [17],-0.255 (inactive) and -0.0992 (inactive)
same,z-score,[10]; [18],0.722 and 0.331
COc1ccc2cc3[n+](cc2c1OC)CCc1cc2c(cc1-3)OCO2,red/green cell ratio (normalised),[1],0.81 (inactive)
same,normalised cell number,[1]; [15],0.85
same,normalised cell number,[1]; [16],0.69
same,AC50,[14],18.6 µM (active)
same,AC50,[3],4.18 µM (active)
same,AC50,[11],16.6 µM (active)
same,AC50,[5],18.6 µM (active)
same,AC50,[6],23.5 µM (active)
same,AC50,[7],18.6 µM (active)
same,fold change,[12]; [19],0.92 (inactive) and 0.934 (inactive)
same,fold change,[12]; [20],1.68 and 1.22
same,cell count,[12]; [21],5700 and 4440
same,cell count,[12]; [22],6200 and 4750
same,z-score,[10]; [17],0.0209 (inactive)
same,z-score,[10]; [18],0.259

# Reference: PubChem BioAssay
